# According to PubChem BioAssay AID1645855 (Buhrlage Lab, Dana-Farber Cancer Institute and Novartis …, 2021):
# Screen size: about 47,000 compounds; about 3,100 (6.6%) were called active. What follows is part of a selection rich in actives, with near analogues and random picks from the rest. Values without a mark were called inactive. Cut-off read from the data, not from the text of the source: active = inhibition above about 30%; inactive = the rest.
# Biological target: Ubiquitin carboxyl-terminal hydrolase 17-like protein 5 (Homo sapiens) (UniProt A8MUK1)
# Assay: blocks human USP17 ubiquitin-rhodamine cleavage (AID 1645855)
# Conditions: purified USP17, Ub-rhodamine cleavage fluorescence, 3 h; at 50 µM; active compounds read high
# Chain of Ubiquitin carboxyl-terminal hydrolase 17-like protein 5 (Homo sapiens) (A8MUK1 whole entry, looked up): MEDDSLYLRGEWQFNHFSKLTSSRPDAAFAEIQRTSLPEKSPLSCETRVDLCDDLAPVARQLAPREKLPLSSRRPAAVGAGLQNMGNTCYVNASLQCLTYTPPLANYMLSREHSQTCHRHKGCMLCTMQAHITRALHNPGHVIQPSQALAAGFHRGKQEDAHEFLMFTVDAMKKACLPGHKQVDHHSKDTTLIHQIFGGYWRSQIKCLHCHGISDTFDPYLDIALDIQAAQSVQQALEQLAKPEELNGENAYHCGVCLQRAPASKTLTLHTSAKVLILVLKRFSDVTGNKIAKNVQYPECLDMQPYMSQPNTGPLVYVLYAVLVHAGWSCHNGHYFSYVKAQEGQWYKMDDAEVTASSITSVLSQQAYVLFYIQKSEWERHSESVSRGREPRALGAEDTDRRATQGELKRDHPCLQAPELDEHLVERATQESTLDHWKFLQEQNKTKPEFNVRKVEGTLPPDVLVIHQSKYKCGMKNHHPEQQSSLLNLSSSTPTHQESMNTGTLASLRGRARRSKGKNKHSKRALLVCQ
row,SMILES,inhibition
1,COc1ccc(CCC(=O)Nc2ccc3nc(N4CCOCC4)cc(C)c3c2)cc1,33.3% (active)
2,CCOc1ccc(-c2noc(-c3nn(-c4cccc(OC)c4)ccc3=O)n2)cc1,72.3% (active)
3,O=C(NCCc1c[nH]c2ccccc12)c1cc2cc(Cl)ccc2o1,23%
4,CCc1cc(=O)n(CC(=O)NC2CCCC2)c(N2CCOCC2)n1,0.695%
5,O=C(CNc1ccc(OC2CCCC2)cc1)N1CCNC1=O,11.8%
6,O=C(CN(C(=O)c1ccccc1)C1CCCCC1)Nc1nc(-c2ccccc2)cs1,11.1%
7,COc1ccc(CCNC(=O)Cn2c(=O)n(CC3CCC(C(=O)NC4CCCC4)CC3)c(=O)c3ccccc32)cc1OC (stereo not drawn),9.89%
8,Cc1cc(C(=O)Nc2cccc(F)c2)cc2c1N(C)S(=O)(=O)c1ccccc1-2,5.77%
9,CCCCCCSc1ncnc2c1sc1nc(-c3ccccc3)c3c(c12)CC(C)(C)OC3,3.28%
10,O=C(NCC1CC1)[C@H]1C[C@@H]2CN(S(=O)(=O)c3ccccc3)C[C@H]1O2,-13.7%
11,CCC1(c2ccccc2)NC(=O)N(CC(=O)Nc2ccc(C)c([N+](=O)[O-])c2)C1=O (stereo not drawn),-6.64%
12,Cc1ccc(S(=O)(=O)CC(=O)Nc2sc(C)c(C)c2C(N)=O)cc1,-27.2%
13,CNS(=O)(=O)c1ccc(CNC(=O)c2cc(-c3ccc(C)cc3)no2)cc1,65% (active)
14,COc1ccc(NC(=O)c2ccnc(Nc3ccc(OC)cc3)c2)cc1,68.7% (active)
15,COc1ccc(-c2nnc(-c3cccc(S(=O)(=O)N4CCCC4)c3)o2)cc1,13.3%
16,O=C(NCCc1ccccc1)c1cc2c(s1)CS(=O)(=O)C2,6.74%
17,Cc1ccc(S(=O)(=O)N2C(=O)CCC2C(=O)N2CCCC2)cc1C (stereo not drawn),-4.46%
18,CCOc1ccc2c(c1)c(=O)c(C(=O)c1ccccc1)cn2CC(=O)Nc1ccc(OC)cc1,-0.53%
19,O=C(NCc1ccc2c(c1)OCO2)C1=CCN(Cc2ccccc2)CC1,-28.1%
20,O=C1CNC(=O)N1CC(O)Cn1c2ccc(Br)cc2c2cc(Br)ccc21 (stereo not drawn),40.1% (active)
21,Cc1cccc(C2=NC3(CCN(CC(=O)Nc4ccccc4C)CC3)NC2=O)c1,-42.3%
22,Cc1c(CN2CCOC(c3cncc(-c4ccccc4F)n3)C2)cnn1C (stereo not drawn),-0.212%
23,CSCC[C@H](NC(=O)N1CCn2c1nc1ccccc12)C(=O)NCc1ccc2c(c1)OCO2,14.2%
24,O=C(COc1ccccc1)NCCc1nc2ccccc2[nH]1,18.3%
25,COc1cc(Cl)ccc1-c1nc(-c2cccc(C(=O)N3CCCC3)c2)no1,8.98%
26,Cc1nc(-c2cccc(NC(=O)C3CCN(c4ccccc4)C3=O)c2)no1 (stereo not drawn),52.3% (active)
27,CC1CCN(C(=O)CSc2ccc3nnc(-c4cccc(F)c4)n3n2)CC1,-2.06%
28,COc1ccc(S(=O)(=O)Nc2ccc(-c3ccc(OC)nn3)cc2)cc1,14.6%
